We go through 63 molecules from PubChem BioAssay AID778 (Sanford-Burnham Center for Chemical Genomics, 2007).

Screen size: about 96,000 compounds; about 20,000 (21%) were called active.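 How the source made its calls: active means CYP2C19 inhibition above a set limit at 5 µM in the primary screen (cut at about 50% in these data); inactive means the rest.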 A selection follows.

Sequence of Cytochrome P450 2C19 (Homo sapiens) (P33261 whole entry, looked up): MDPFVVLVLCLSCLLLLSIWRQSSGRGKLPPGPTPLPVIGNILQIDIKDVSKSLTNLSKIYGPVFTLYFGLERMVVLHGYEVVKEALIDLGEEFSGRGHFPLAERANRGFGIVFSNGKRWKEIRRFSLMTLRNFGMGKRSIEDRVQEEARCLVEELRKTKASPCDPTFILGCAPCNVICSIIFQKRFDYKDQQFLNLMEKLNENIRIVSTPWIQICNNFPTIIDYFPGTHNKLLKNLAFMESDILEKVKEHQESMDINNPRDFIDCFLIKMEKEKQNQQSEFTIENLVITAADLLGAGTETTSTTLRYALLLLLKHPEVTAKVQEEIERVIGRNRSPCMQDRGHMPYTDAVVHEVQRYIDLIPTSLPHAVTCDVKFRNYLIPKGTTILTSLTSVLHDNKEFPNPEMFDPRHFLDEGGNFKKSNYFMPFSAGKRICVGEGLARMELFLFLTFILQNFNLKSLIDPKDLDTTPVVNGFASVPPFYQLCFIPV

This assay has as its target Cytochrome P450 2C19 (Homo sapiens) (UniProt P33261). As to the kind of experiment: blockers of cytochrome P450 2C19 activity – biochemical, luminescence, ADME assay, primary screen (AID 778).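 Further: plate controls were negative control wells for no effect and 2.5 mM tranylcypromine positive control for full effect.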 As to conditions: CYP2C19 Supersomes, luciferin-H EGE luminescence, 30 min; at 5 µM; stronger effect = higher value.
For the molecule `CCOc1cc(C(=S)N2CCOCC2)ccc1O`, the inhibition (as a rule, the change of the read-out against control, counted positive when it falls) was 12.3% (inactive).
Regarding `O=C(c1ccccc1)N1CCN(c2ccc([N+](=O)[O-])c(NCc3ccco3)c2)CC1`, the inhibition was 82.3% (active).
Under `COc1cccc(CNc2nc3nc4c(c(=O)n3[nH]2)CCC4)c1` stands -17.3% (inactive); under `Oc1c(C(c2ccco2)N2CCC3(CC2)OCCO3)sc2ncnn12` (stereo not drawn), 68.4% (active); under `COC(=O)C1=C(C)Nc2ncnn2C1c1cccnc1` (stereo not drawn), -0.3% (inactive).
Turning to `CC(C)C(NC(=O)OCc1ccccc1)C(=O)OCC(=O)N1C(C)CCCC1C` (stereo not drawn), the inhibition is 40.3% (inactive).
For `CCOC(=O)c1sc2nc(SC)nc(-c3ccccc3)c2c1N`, the inhibition is 6.9% (inactive).
For `CC(C)COC(=O)c1ccc(NC(=O)C2C3C=CC(C3)C2C(=O)O)cc1` (stereo not drawn), the inhibition is 54.2% (active).
For the molecule `CN(CCCNC(=O)CN1C(=O)CC(C)(C)S(=O)(=O)c2ccccc21)C1CCCCC1`, the inhibition is 9.9% (inactive).
Consider `O=C(/C=C/c1ccco1)Nc1cccc(-c2nc3ccccc3[nH]2)c1`, for which the inhibition was 47.9% (inactive).
For `COc1cc(C(=O)N2CCN(C/C=C/c3ccccc3)CC2)cc(OC)c1C`, the inhibition is 68.8% (active).
For `Cc1cccc(N2C(=O)SC(N(CC(=O)O)c3cccc(C)c3)C2=O)c1` (stereo not drawn), the inhibition was 1.5% (inactive).
Turning to `Cn1nc(C(F)(F)F)c(C(=O)Nc2cccc(C(F)(F)F)c2)c1SCc1ccc(Cl)cc1`, the inhibition was 87.4% (active).
The figure for `C=CCNc1nc(C)nc(OC)n1` is -16.5% (inactive); for `Cc1cccn2c(=O)c(/C=C3\SC(=S)N(CC(C)C)C3=O)c(NCCCOC(C)C)nc12` it is 14.7% (inactive); for `Cn1ccs/c1=N\S(=O)(=O)c1ccc(C(C)(C)C)cc1` it is 65% (active).
Regarding `COc1ccc(Cl)cc1C(=O)NCC#N`, the inhibition is -3.6% (inactive).
On to `O=C(CCc1ccccc1)Nc1ccc(NC(=O)C2CC2)nc1`, for which the inhibition was 18.9% (inactive).
For `CCCCSc1[nH]c(=O)c(C(=O)OCC)cc1C#N`, the inhibition is 3.8% (inactive).
Regarding `COc1ccc(-n2ncc3c(N4CCc5ccccc54)ncnc32)cc1`, the inhibition was -2.2% (inactive).
Regarding `CCOC(=O)c1c(-c2cccc(C)c2)csc1NC(=O)c1c(-c2ccccc2)noc1C`, the inhibition is 37.7% (inactive).
On to `CC(=O)Nc1ccc(N2C(=O)C3C4CC(=O)C(c5ccccc54)C3C2=O)cc1` (stereo not drawn), for which the inhibition is 30.7% (inactive).
Turning to `O=C(O)CCSc1nnc(-c2ccccc2)n1-c1ccccc1`, the inhibition was 1.2% (inactive).
The figure for `CCOC(=O)CSc1nccc(N(C)C)c1C#N` is 25.5% (inactive); for `COC(=O)c1ccc(NCC(=O)c2ccccc2)cc1` it is 64.3% (active).
Consider `CC(C)CNC(=O)C1CCCN(S(=O)(=O)c2ccc(-n3cnnn3)cc2)C1` (stereo not drawn), for which the inhibition is -17.5% (inactive).
As to `O=C1CCC(=O)N1CCOP1(=O)COc2ccccc2OC1`, the inhibition was -14.7% (inactive).
Consider `O=C(O)c1cnn2c(C(F)(F)F)cc(-c3ccccc3)nc12`, for which the inhibition is 20.2% (inactive).
`CCC(C)OC(=O)C(C)Oc1ccc(-c2ccccc2)cc1` (stereo not drawn): the inhibition is 0.6% (inactive).
Consider `CN(C)/C(CN1CCCCC1)=C1\N=C(c2ccccc2)OC1=O`, for which the inhibition is 63.8% (active).
Turning to `COC(=O)c1cnn2c(C(F)(F)F)cc(-c3ccco3)nc12`, the inhibition is -9% (inactive).
In the case of `CC(NC(=O)Nc1ccccc1)c1ccccc1` (stereo not drawn), the inhibition was 24.8% (inactive).
`Cc1c(CN2CCC(C)CC2)c(=O)n(-c2ccccc2)n1C`: the inhibition was -0.1% (inactive).
`COc1ccc(NC(=O)CSc2nc(N)c(-c3ccccc3)c(=O)[nH]2)cc1`: the inhibition was 2% (inactive).
For the molecule `CCOc1ccc(NCCC(=O)c2ccc3c(c2)OCO3)cc1`, the inhibition was 37.9% (inactive).
As for `Cc1nnc(SCC(=O)Nn2cnnc2)s1`, the inhibition was 4% (inactive).
Take `CCOC(=O)c1cc2c(ccn2C)n1CC(=O)N1CCC(C)CC1`: the inhibition is 55.4% (active).
`c1ccc(-c2cn3c(n2)CCc2ccc4cccnc4c2-3)cc1`: the inhibition was 15.9% (inactive).
As to `COc1ccc(C(C(O)C(=O)c2c[nH]c3ccccc23)N2CCN(c3ccccc3)CC2)cc1` (stereo not drawn), the inhibition was 28.5% (inactive).
Under `O=C(CNC(=O)c1cc2c(s1)CCC2)Nc1ccccc1Br` stands 7% (inactive).
Under `COCCNC(=O)COc1ccccc1C` stands 2% (inactive); under `Cc1ccc(Cc2cnc(N)s2)o1`, 8.3% (inactive); under `COCCN(CC(=O)Nc1ccccc1C)S(=O)(=O)c1ccc(S(=O)(=O)N2CCCC2)cc1`, 5.4% (inactive).
Take `CC(=O)Nc1ccc(S(=O)(=O)N2CCCC2C(=O)O)cc1` (stereo not drawn): the inhibition is -6.9% (inactive).
Turning to `CCS(=O)(=O)c1ccc2oc(SCC(=O)N3c4ccccc4CC3C)nc2c1` (stereo not drawn), the inhibition is -8.1% (inactive).
Under `O=C(NCc1cccs1)c1ccc2c(c1)ncn2C1CCCC1` stands 5.6% (inactive); under `Brc1ccc(OCCn2ccnc2)cc1`, 91.7% (active); under `CC1COC2C(O1)N(S(C)(=O)=O)CCN2S(C)(=O)=O` (stereo not drawn), -4.9% (inactive).
On to `O=C(O)Cc1ccc(NC(=O)C2CCCCC2C(=O)O)cc1` (stereo not drawn), for which the inhibition is 2.3% (inactive).
Under `COc1ccc(NC(=O)CC2COc3ccccc3O2)c(OC)c1` (stereo not drawn) stands 85.5% (active).
Take `Cc1cccc(S(=O)(=O)CC(=O)Nc2nc(-c3ccccc3)cs2)c1`: the inhibition was 35.4% (inactive).
In the case of `O=C(C1CCC1)N1CCc2cc(S(=O)(=O)NCc3cccnc3)ccc21`, the inhibition was 10% (inactive).
Consider `c1ccc2c(NCC3CCCO3)nc(-c3ccncc3)nc2c1` (stereo not drawn), for which the inhibition was 94.5% (active).
As to `CCS(=O)(=O)c1ccc2c(c1)N(S(=O)(=O)c1ccccc1)CC(C(=O)O)O2` (stereo not drawn), the inhibition was 0.1% (inactive).
For the molecule `Cc1cn(COC/C=C/c2ccccc2)c(=O)[nH]c1=O`, the inhibition was 24.1% (inactive).
Regarding `O=C(CN1CCOCC1)Nc1c2c(nc3c1CCC3)CCC2`, the inhibition was -3% (inactive).
As for `CCCNS(=O)(=O)c1ccc(CCC(=O)NCc2cccnc2)cc1`, the inhibition is 22.4% (inactive).
Turning to `O=C(Nc1ccccc1F)C1C2C=CC3(O2)C1C(=O)N(c1cccnc1)C3C(=O)NC1CCCCC1` (stereo not drawn), the inhibition is -8.2% (inactive).
Turning to `O=C1C2(c3ccccc3)CN(CCCO)CC1(c1ccccc1)CN(CCCO)C2`, the inhibition is 6.9% (inactive).
Regarding `COc1cccc(N(CC(=O)Nc2cccc(N(C)S(C)(=O)=O)c2)S(C)(=O)=O)c1`, the inhibition was 35.8% (inactive).
Turning to `O=C(O)C1CCN(S(=O)(=O)N2CCOCC2)CC1`, the inhibition was -3% (inactive).
Turning to `CCN(CC)S(=O)(=O)N1CCC(C(=O)NC(C)CCc2ccccc2)CC1` (stereo not drawn), the inhibition is -8.4% (inactive).
On to `Cc1ccc(-n2ncc3c(=O)[nH]cnc32)c(C)c1`, for which the inhibition was -3.8% (inactive).
